In the library only some 7.5% were active in any assay of this set; here they are far more common.
KinaseGlo FLuc: Kinase-Glo luciferase inhibition (counter-screen); Kinase-Glo luciferase, ATP luminescence, 8 min; Q27757; Potency, µM (titrated, usually from 38.3 µM), for inactives: top-dose activity change, negative = inhibition, hits mostly inhibitors; hit rate 0.28% among 200,000; note: % is set by controls: 0 for no effect and ±100 for the full control effect; nearly all actives have a fitted effect of over 60% in size
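Substrate mix (final 50 mM imidazole pH 7.2, 50 mM KCl, 7 mM MgCl2, 10 uM ATP, 0.01% Tween 20, 0.05% BSA) plus pin-tool compound, then Kinase-Glo detection mix; 8 min ambient, luminescence read.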
FLuc counter: firefly luciferase modulation, counter-screen for miR-21 project; P08659; purified FLuc, Km substrates, luminescence inhibition; Potency, µM (titrated, usually from 57.5 µM), inactives show at the highest dose activity change, negative = inhibition, actives largely listed as inhibitors; hit rate 6.9% among 360,000; AID 588342;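 note: plate controls were vehicle for no effect and reference inhibitor for full effect; nearly all actives have a fitted effect of over 55% in size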
Target sequence (P08659 whole entry, looked up): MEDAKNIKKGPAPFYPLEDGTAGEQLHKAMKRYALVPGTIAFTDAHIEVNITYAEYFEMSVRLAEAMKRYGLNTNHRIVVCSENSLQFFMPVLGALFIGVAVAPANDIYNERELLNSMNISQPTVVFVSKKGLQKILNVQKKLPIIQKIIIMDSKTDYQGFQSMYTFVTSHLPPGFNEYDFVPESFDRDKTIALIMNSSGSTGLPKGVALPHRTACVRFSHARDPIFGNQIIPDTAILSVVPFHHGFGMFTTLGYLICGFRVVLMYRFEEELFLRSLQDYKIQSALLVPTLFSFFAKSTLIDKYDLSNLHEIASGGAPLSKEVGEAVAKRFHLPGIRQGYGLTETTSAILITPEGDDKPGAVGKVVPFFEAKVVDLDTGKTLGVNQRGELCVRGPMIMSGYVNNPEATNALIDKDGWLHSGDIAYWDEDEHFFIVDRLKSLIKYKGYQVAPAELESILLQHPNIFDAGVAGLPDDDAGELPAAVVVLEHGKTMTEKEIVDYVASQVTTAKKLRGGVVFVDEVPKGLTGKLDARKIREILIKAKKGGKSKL
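Purified P. pyralis luciferase, 10 nM final, with Km-level 10 uM D-luciferin and 10 uM ATP in 50 mM Tris acetate pH 7.5, 10 mM Mg acetate, 0.01% Tween-20, 0.05% BSA; 6-point qHTS titration about 60 µM downward; luminescence read.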
ELG1 genotox: genotoxicity induction in ELG1-luciferase HEK293T cells; Potency, µM (top dose mostly 46 µM), inactives show at the top dose activity change, positive = activation, actives largely listed as activators; hit rate 1.3% among 330,000; HEK293T ELG1-luciferase reporter, luminescence, 16 h; note: % of control where 0% means no effect; nearly all actives have a fitted effect of over 60% in size
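Quantitative HTS format in 1536-well plates. HEK293T ELG1-luciferase reporter cells receive test compound and are incubated 16 hr at 37 °C, 5% CO2; ONE-Glo added, 30 min room temperature, then luminescence read.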
SMN2 splice up: enhancers of SMN2 splice variant expression. hit rate 2.8% among 210,000. Potency, µM (doses to about 46.1 µM), for the others: at the highest dose activity change, positive = activation, actives largely listed as activators. HEK293 SMN2-luciferase splicing reporter, luminescence, 30-36 h; note: % of control where 0% means no effect; nearly all actives have a fitted effect of over 55% in size
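qHTS luciferase splicing reporter: luminescence rises when SMN2 exon 7 is included in transfected HEK293 cells. Compound exposure lasted 30-36 h at 37C, with 4.5 mM final sodium butyrate as control, followed by a ONE-Glo read.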
Rab9 prom act: Rab9 promoter activation; Huh7 Rab9 promoter-luciferase reporter, luminescence, 24 h; Potency, µM (titrated, usually from 9.22 µM), for the others: top-dose activation, negative = inhibition, actives largely listed as activators; hit rate 2.8% among 320,000; note: % of control where 0% means no effect; nearly all actives have a fitted effect of over 60% in size
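Luciferase signal after 10 min detection reagent at ambient indicates Rab9 promoter upregulation; stably transfected Huh7 cells were treated 24 h with compound in DMSO at 37 °C, 5% CO2.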
NPC1 prom act: activators of NPC1 promoter. Huh7 NPC1 promoter luciferase reporter, 24 h. Potency, µM (series often up to 9.22 µM), for inactives: at the highest dose activation, actives largely listed as activators. hit rate 2.4% among 320,000; note: % of control where 0% means no effect; nearly all actives have a fitted effect of over 60% in size
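Huh7 cells stably carrying NPC1 promoter–luciferase, plated in Opti-MEM with 10% FBS for 2 h, were exposed to compound in DMSO for 24 h at 37 °C; luciferase reagent was added for 10 min and luminescence read.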
An asterisk follows results filed as active; ? = inconclusive; . = no result given; [ ] = another dose, or the depositor's remark. Calls come from the whole dose curve; as a rule, active = well fitted curve in the direction sought with a large enough effect; inconclusive = small, poorly fitted or top-dose-only effect, or another doubt; inactive = no such curve, though single readings can be large; an effect the other way counts as inactive or inconclusive. Potency is the fitted concentration of half-maximal effect.

SMILES	KinaseGlo FLuc	FLuc counter	ELG1 genotox	SMN2 splice up	Rab9 prom act	NPC1 prom act
Nc1ccc(-c2nc3ccc([N+](=O)[O-])cc3[nH]2)cc1	-6%	3.4µM*	3.7µM*	3.5µM*	1.4µM*	2.2µM*
CC(=O)Nc1nonc1-c1nnc(SCC(=O)Nc2ccc(C)cc2)n1-c1ccccc1	.	4%	.	.	.	.
Cc1cc(C(=O)COC(=O)c2cccc(O)c2)c(C)n1C1CC1	.	0.27µM*	?	.	?	?
Cc1ccc(Nc2ncnc3nc[nH]c23)cc1Cl	-11%	?	5.8µM*	?	3.2µM*	3.5µM*
O=C(NCCCNC(=O)c1cnccn1)c1cccc(F)c1	.	0%	1%	.	1%	0%
Cc1nc(NC2CCCCC2)c2nc(-c3ccccc3)n(CCN(C)C)c2n1	-4%	.	.	-17%	.	.
CCn1nnc(NC(=O)c2cccc(-c3cc4ccccc4oc3=O)c2)n1	1%	15µM*	?	13µM*	2.5µM*	?
Cc1nc2c(sc3nc4c(cc32)COC(C)(C)C4)c(=O)n1CC(=O)NCc1ccco1	-10%	8.5µM*	?	13µM*	?	-7%
Cc1c(/C=C/C(=O)c2cccs2)cnn1C	4%	9.5µM*	21µM*	-36%	?	?
O=C(Nc1cc2c(cc1Cl)OCCCO2)c1ccco1	-2%	11µM*	?	14µM*	3.5µM*	3.5µM*
COc1ccc(-c2cc(C(=O)c3c(N)n(C)c(=O)n(C)c3=O)c3ccccc3n2)cc1	.	0.38µM*	?	.	?	?
CCOc1ccc(C(=O)NC(=S)Nc2ccccn2)cc1[N+](=O)[O-]	-1%	-6%	0%	-68%	?	-2%
Cc1ccc(-n2ncc3c(NCCCn4ccnc4)ncnc32)c(C)c1	-3%	0%	-2%	-25%	-7%	0%
COc1ccc(CNC(=O)c2ccc(SC)cc2OC)cc1	3%	-3%	2%	8%	2%	0%
O=C(CN1C(=O)NC2(CCCCCC2)C1=O)c1ccc2c(c1)OCCO2	-1%	9.5µM*	4.1µM*	18µM*	2.8µM*	2µM*
O=C(Nc1cccc(F)c1)c1ccc(-c2ccccc2)s1	.	2.1µM*	.	16%	.	.
O=C(N/N=C/c1cccn1-c1ccc(O)cc1)c1cccc2ccccc12	.	-2%	2%	.	-6%	1%
Cc1nc2ccccc2c2c1C(=O)N(c1cccc(C(=O)O)c1)C2=O	9%	-18%	4%	17%	-4%	1%
CC(C)n1nnnc1SCC(=O)N1N=C(c2cccs2)CC1c1cccs1 (stereo not drawn)	.	24µM*	16%	.	?	29%
CC(=O)Nc1ccc(C(=O)OCC(=O)c2cccc([N+](=O)[O-])c2)cc1	3%	1%	1%	-4%	-7%	2%
CCOc1cc(C=O)ccc1OCCSc1ccc(C)cc1	4%	-5%	0%	-12%	-5%	-1%
COc1ccc(C(=O)Nc2ccccc2SCc2cc(=O)c3cccc(C)c3[nH]2)cc1	.	-13%	.	.	.	.
Cc1ccc2nc(N3CCC(C(=O)NC4CCCCC4)CC3)sc2c1	.	-11%	-10%	.	-9%	1%
COC(=O)C1(CC(C)C)C=C2C(=C(C(C)C)C(=O)C2C)CN1 (stereo not drawn)	-2%	.	.	-16%	.	.
O=S(=O)(c1ccc(S(=O)(=O)N2CCC(O)CC2)cc1)N1CCCC1	.	3%	1%	.	3%	-3%
SMILES	KinaseGlo FLuc	FLuc counter	ELG1 genotox	SMN2 splice up	Rab9 prom act	NPC1 prom act
O=C(Nc1ncc([N+](=O)[O-])s1)c1cccc([N+](=O)[O-])c1	.	0.67µM*	?	.	0.1µM*	0.089µM*
O=C(N/N=C/c1ccccn1)c1ccc(NC(=O)c2cccc([N+](=O)[O-])c2)cc1	0%	?	-4%	1%	9%	6%
CN(C)c1ccc(C(CNC(=O)c2c(F)cccc2Cl)N2CCOCC2)cc1 (stereo not drawn)	.	-2%	.	.	.	.
COc1cc(/C=N/NC(=O)c2ccc(N)cc2)ccc1OC(=O)c1cccc(C)c1	.	-15%	-2%	.	1%	2%
O=C(NCCc1ccccc1)NC1CCCCC1	0%	11µM*	?	11µM*	0.56µM*	1.1µM*
CNc1ccc(/C=C2\COc3ccccc3C2=O)cc1[N+](=O)[O-]	-3%	1.9µM*	4%	10%	?	25%
COc1ccc(C(=O)Nc2ccnn2C2CCN(Cc3ccccn3)CC2)cc1	.	-3%	4%	.	4%	6%
OCc1cc(Br)ccc1OCc1nc2ccccc2s1	.	5.4µM*	?	.	2.8µM*	3.2µM*
COc1ccc(Br)c(C(=O)Nc2nc3ccccc3[nH]2)c1	.	-12%	24%	.	?	?
Cc1ccc(C(=O)O/N=C(\N)c2ccccn2)cc1C	.	0.095µM*	0.33µM*	.	0.5µM*	0.32µM*
CC(C)N1CN=C(Nc2nc3ccccc3o2)NC1	-2%	?	-9%	?	?	17%
O=C(Nc1nc2nc(-c3ccccc3)cc(=O)n2[nH]1)c1ccc(F)cc1	.	?	.	-3%	20%	5%
COc1ccc(-c2cc3ccc(OCC(=O)NCC4CCC(C(=O)O)CC4)cc3oc2=O)cc1 (stereo not drawn)	.	0.95µM*	?	.	4.5µM*	3.2µM*
COc1ccc(NS(=O)(=O)c2cc(NC(=O)c3ccccc3)ccc2N2CCOCC2)cc1	.	.	0%	.	.	.
COc1ccc(C2CC(c3ccc(OC)c(OC)c3)=NN2S(C)(=O)=O)cc1 (stereo not drawn)	.	8.5µM*	?	.	0.5µM*	1µM*
CCCn1c2ccccc2c2cnn(CC(=O)N(CCCOC)Cc3ccco3)c(=O)c21	.	-8%	.	.	.	.
N=C1/C(=C\c2ccc(SCc3ccco3)o2)C(=O)N=C2SC=NN12	-7%	8.5µM*	6%	1%	22%	-1%
COC(=O)c1cc(C(=O)OCC(=O)c2ccc[nH]2)cc([N+](=O)[O-])c1	.	0%	-1%	.	-2%	0%
COC(=O)c1cc(COC(=O)CNC(=O)c2ccc(Br)cc2)oc1C	.	.	0%	.	.	.
Cc1cccc(C)c1NC(=O)Cn1c(=O)n(CCCS(=O)(=O)C2CCCCC2)c(=O)c2ccccc21	.	-1%	.	3%	.	.
CCOC(=O)C1CCN(c2ncnc3c2cnn3-c2ccc(OC)cc2)CC1	1%	?	2%	-2%	-2%	2%
CN(CC(=O)Nc1ccccc1Br)C(=O)CNC(=O)c1cccs1	.	-3%	0%	.	-1%	-5%
